About 83,000 compounds went through this panel and 20% of them were active in at least one assay; those are over-represented in the sample as a whole.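 Single-concentration screen, 48 h exposure, 96-well plates. Endpoint: percent growth. Below 10 = active.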 Activity calls are given as the source filed them.
System: CCRF-CEM leukemia
Assay: NCI-60 one-dose screen, 48 h (100 = growth as untreated, 0 = no growth, -100 = all killed)
Conditions: 10 µM unless noted

Row | SMILES | growth
1 | COc1ccc2c(c1)c(-c1noc(-c3cn(C)c4ncc(F)cc34)n1)cn2C | 99% (inactive)
2 | CS(=O)(=O)c1cccnn1 | 84.9% (inactive)
3 | O=C(Nc1ccc(Oc2ccc(F)cc2)c(Cl)c1)c1cccnn1 | 75.1% (inactive)
4 | CCC(Br)(CC)C(=O)c1ccc(OCC(=O)O)c(Cl)c1Cl | 116% (inactive)
5 | NC(=O)c1cccc(-c2ccc(S(=O)(=O)Nc3ccc4c(c3)N(C(=O)C3CC3)CCC4)cc2)c1 | 33.5% (inactive)
6 | C#CCC(C(=O)OCC)C(=O)OCC | 104% (inactive)
7 | O=[N+]([O-])c1cc(CCl)ccc1OCCBr | 86.6% (inactive)
8 | Cc1ccc(C2=C/C(=C/c3ccc(Br)cc3)C(=O)N2CCc2ccc(S(N)(=O)=O)cc2)cc1 | 104% (inactive)
9 | COc1ccc(C(=O)/C=C/c2ccccn2)c(O)c1 | 10.4% (inactive)
10 | Cc1cc(C)c(S(=O)(=O)/N=c2/n(-c3ccccc3)nc3n2CCN3C2=NCCN2)c(C)c1 | 83.7% (inactive)
11 | Cc1ccc(S(=O)(=O)n2cc(C(=O)C(=O)N3CCCCC3)c3ccccc32)cc1 | 74.9% (inactive)
12 | COc1cc(C)cc2oc3oc(=N)c(C(=O)c4ccccc4)cc3c(=O)c12 | 118% (inactive)
13 | COc1ccc(OC)c([N+](=O)[O-])c1C(=O)CNC(C)=O | 110% (inactive)
14 | Cc1ccc(S(=O)(=O)N/N=C2\CC3CCC2(C)C3(C)C)cc1 (centres undefined) | 112% (inactive)
15 | O=C(N=c1n(-c2ccccc2)nc2n1CCN2C1=NCCN1C(=O)c1ccc(Cl)cc1)c1ccc(Cl)cc1 | 51.4% (inactive)
16 | O=C(NCc1ccc(Cn2c(=O)sn(-c3ccccc3)c2=O)cc1)OCc1ccc2c(Br)cc(Br)c(O)c2n1 | 4.61% (active)

Row | SMILES | growth
17 | C=C(C)[C@@H]1CC[C@]2(COCCC#N)CC[C@]3(C)[C@H](CC[C@@H]4[C@@](C)(CCCNCCC#N)[C@H](C(=C)C)CC[C@]43C)[C@@H]12 | 1.32% [100 µM] (active)
18 | O=C(Nc1cccc(F)c1)c1cc(=O)[nH]c2cc(Br)ccc12 | 58.8% (inactive)
19 | O=C(NCCCNC(=O)OCc1ccc2c(Br)cc(Br)c(O)c2n1)OCc1ccc2c(Br)cc(Br)c(O)c2n1 | 4.23% (active)
20 | COc1ccc(OC)c(NC=O)c1 | 127% (inactive)
21 | CCN(CCNc1ccc(C)c2sc3cc(Cl)ccc3c(=O)c12)CC(C)O (centres undefined) | 36.8% (inactive)
22 | CC(=O)OC[C@]12CC[C@@H]([C@@H](C)C(N)=O)[C@@H]1[C@H]1CC[C@@H]3[C@@]4(C)CC[C@H](OC(C)=O)C(C)(C)[C@@H]4CC[C@@]3(C)[C@]1(C)CC2 | -12.4% [100 µM] (active)
23 | O=C(Nc1ccccc1)Nc1ccc(C(=O)/C=C/c2ccc(N3CCCC3)cc2)cc1 | 72.6% (inactive)
24 | C#C[C@]1(O)CC[C@H]2[C@@H]3CC=C4c5nc(Nc6ccccn6)sc5CC[C@]4(C)[C@H]3CC[C@@]21C | 0.227% (active)
25 | Cn1cc(-c2nnc(-c3cn(C)c4ncccc34)o2)c2ccccc21 | 49.8% (inactive)
26 | O=C1C(Cl)=C(Nc2ccc3cn[nH]c3c2)C(=O)c2ccccc21 | -43.8% (active)
27 | COc1cc(/C=C/C(=O)/C=C/c2ccc(-n3ccnc3C)cc2)ccc1O | 35.5% (inactive)
28 | Nc1cc(Cl)cc2cccnc12 | 55.7% (inactive)
29 | CN(C)CCOc1ccc(/C(=C(/CCCl)c2ccccc2)c2ccccc2)cc1 | -6.69% (active)
30 | Nc1cc(N)c(N=Nc2ccc(S(=O)(=O)O)cc2)cc1N=Nc1ccc(-c2ccc(N=Nc3ccc(O)c(C(=O)O)c3)cc2)cc1 | 98% (inactive)
31 | Cn1cc(-c2noc(-c3cn(C)c4ncc(F)cc34)n2)c2ccccc21 | 78% (inactive)
32 | Nc1ccc(NC(=O)c2ccccc2)c2c1C(=O)c1ccccc1C2=O | 91.1% (inactive)

System: MOLT-4 leukemia
Assay: as above
Conditions: 10 µM unless noted

Row | SMILES | growth
33 | COc1ccc2c(c1)c(-c1noc(-c3cn(C)c4ncc(F)cc34)n1)cn2C | 87.6% (inactive)
34 | O=C(N/N=C\c1cc(Cl)ccc1O)N/N=C/c1cc(Cl)ccc1O | 43.2% (inactive)
35 | O=C(O)c1ccccc1C(F)(F)F | 97.1% (inactive)
36 | O=C(Nc1ccc(Oc2ccc(F)cc2)c(Cl)c1)c1cccnn1 | 59.8% (inactive)
37 | CCC(Br)(CC)C(=O)c1ccc(OCC(=O)O)c(Cl)c1Cl | 109% (inactive)
38 | NC(=O)c1cccc(-c2ccc(S(=O)(=O)Nc3ccc4c(c3)N(C(=O)C3CC3)CCC4)cc2)c1 | 57.8% (inactive)
39 | C#CCC(C(=O)OCC)C(=O)OCC | 100% (inactive)
40 | O=[N+]([O-])c1cc(CCl)ccc1OCCBr | 109% (inactive)
41 | O=C(O)c1cn(C2CC2)c2cc(N3CCN(Cc4cc(Cl)ccc4O)CC3)c(F)cc2c1=O | 74.1% (inactive)
42 | Cc1ccc(C2=C/C(=C/c3ccc(Br)cc3)C(=O)N2CCc2ccc(S(N)(=O)=O)cc2)cc1 | 82.1% (inactive)
43 | COc1ccc(C(=O)/C=C/c2ccccn2)c(O)c1 | 74.2% (inactive)
44 | Cc1cc(C)c(S(=O)(=O)/N=c2/n(-c3ccccc3)nc3n2CCN3C2=NCCN2)c(C)c1 | 66.2% (inactive)
45 | Cc1ccc(S(=O)(=O)n2cc(C(=O)C(=O)N3CCCCC3)c3ccccc32)cc1 | 86.9% (inactive)
46 | COc1ccc(OC)c([N+](=O)[O-])c1C(=O)CNC(C)=O | 101% (inactive)
47 | Cc1ccc(S(=O)(=O)N/N=C2\CC3CCC2(C)C3(C)C)cc1 (centres undefined) | 111% (inactive)
48 | O=C(N=c1n(-c2ccccc2)nc2n1CCN2C1=NCCN1C(=O)c1ccc(Cl)cc1)c1ccc(Cl)cc1 | 14.5% (inactive)

Row | SMILES | growth
49 | O=C(NCc1ccc(Cn2c(=O)sn(-c3ccccc3)c2=O)cc1)OCc1ccc2c(Br)cc(Br)c(O)c2n1 | 2% (active)
50 | C=C(C)[C@@H]1CC[C@]2(COCCC#N)CC[C@]3(C)[C@H](CC[C@@H]4[C@@](C)(CCCNCCC#N)[C@H](C(=C)C)CC[C@]43C)[C@@H]12 | 2.22% [100 µM] (active)
51 | O=C(NCCCNC(=O)OCc1ccc2c(Br)cc(Br)c(O)c2n1)OCc1ccc2c(Br)cc(Br)c(O)c2n1 | 0.977% (active)
52 | COc1ccc(OC)c(NC=O)c1 | 88.2% (inactive)
53 | CCN(CCNc1ccc(C)c2sc3cc(Cl)ccc3c(=O)c12)CC(C)O (centres undefined) | 34.5% (inactive)
54 | CN(C)c1ccc(-c2ccc(-c3ccc(C(=N)N)cc3)s2)cc1 | 2.73% (active)
55 | CC(=O)OC[C@]12CC[C@@H]([C@@H](C)C(N)=O)[C@@H]1[C@H]1CC[C@@H]3[C@@]4(C)CC[C@H](OC(C)=O)C(C)(C)[C@@H]4CC[C@@]3(C)[C@]1(C)CC2 | -29.1% [100 µM] (active)
56 | O=C(Nc1ccccc1)Nc1ccc(C(=O)/C=C/c2ccc(N3CCCC3)cc2)cc1 | 67.5% (inactive)
57 | C#C[C@]1(O)CC[C@H]2[C@@H]3CC=C4c5nc(Nc6ccccn6)sc5CC[C@]4(C)[C@H]3CC[C@@]21C | -11.8% (active)
58 | O=C1C(Cl)=C(Nc2ccc3cn[nH]c3c2)C(=O)c2ccccc21 | -38.4% (active)
59 | COc1cc(/C=C/C(=O)/C=C/c2ccc(-n3ccnc3C)cc2)ccc1O | 32.4% (inactive)
60 | Nc1cc(Cl)cc2cccnc12 | 77.8% (inactive)
61 | CN(C)CCOc1ccc(/C(=C(/CCCl)c2ccccc2)c2ccccc2)cc1 | -4.84% (active)
62 | Nc1cc(N)c(N=Nc2ccc(S(=O)(=O)O)cc2)cc1N=Nc1ccc(-c2ccc(N=Nc3ccc(O)c(C(=O)O)c3)cc2)cc1 | 102% (inactive)
63 | Cn1cc(-c2noc(-c3cn(C)c4ncc(F)cc34)n2)c2ccccc21 | 77.4% (inactive)
64 | Nc1ccc(NC(=O)c2ccccc2)c2c1C(=O)c1ccccc1C2=O | 106% (inactive)

— PubChem BioAssay (NCI)
